Measured values: PubChem BioAssay AID902 (National Center for Advancing Translational Sciences (NCATS), 2007)
Values joined by “and” are separate entries in the source; they are usually repeats but may differ in a detail not shown here. Equal entries are not always repeated. Among all 130,000 compounds or so, about 1,900 (1.5%) were called active. Roughly 5% stayed inconclusive and do not appear here. Calls follow the shape of the dose curve; as a rule, active = well fitted cell-killing curve with a large enough effect; inconclusive = small, poorly fitted or top-dose-only effect; inactive = no such curve, though single readings can be large or run the other way. The full list was thinned out, with actives kept by preference. The source holds several records for some structures; these can differ, active in one and inactive in another.

Assay: qHTS Screen for Compounds that Selectively Target Cancer Cells with p53 Mutations: Cytotoxicity of p53ts Cells at the Nonpermissive Temperature; also: nearly all actives have a fitted effect of over 55% in size
Settings: H1299-p53A138V viability at 39C, ATP luminescence, 24 h; series mostly up to 46.1 µM; activity change, negative = cell killing: at the top concentration
% is scaled to controls: 0 for no effect and ±100 for the full control effect; potency is read from the fitted curve at half-maximal effect.

| SMILES | activity change, negative = cell killing | Potency |
| --- | --- | --- |
| O=C(COc1ccccc1)NCCc1nc2ccccc2[nH]1 | 16.9% (inactive) |  |
| c1coc(-c2nc3nc4ccccc4n3nc2-c2ccco2)c1 | -3.02% (inactive) |  |
| N#C/C(=C(/O)COC(=O)COc1ccc(Cl)cc1)c1nc2ccccc2[nH]1 |  | 20 µM (active) |
| Cc1cc(C)c(NC(=O)CSc2nc3ccncc3[nH]2)c(C)c1 | -16.4% (inactive) |  |
| Cc1ccc(C)c(S(=O)(=O)c2nnn3c2nc(N2CCOCC2)c2sccc23)c1 | -8.81% (inactive) |  |
| CCC(=O)N1CCc2cc(S(=O)(=O)NCCC(=O)Nc3cccc(C)c3C)ccc21 | -12.6% (inactive) |  |
| COc1cccc(NC(=O)CSc2cc(=O)n(C)c3ccc(Cl)cc23)c1 | -18.7% (inactive) |  |
| COc1ccc(N2C(=O)CS(=O)(=O)C23C(=O)N(Cc2ccc(C)cc2)c2ccccc23)cc1Cl (stereo not given) | 21% (inactive) |  |
| Cc1csc(-c2nc3ccccc3n2C)n1 |  | 25.1 µM (active) |
| c1ccc(CNc2ncnc3[nH]ncc23)cc1 | 29.4% (inactive) |  |
| CCN(c1ncnc2c1cnn2-c1ccc(C)cc1)C1CCCCC1 |  | 20 µM (active) |
| O=C(NCCS(=O)(=O)N1CCN(c2ccc(F)cc2)CC1)c1ccccc1Br | -17.1% (inactive) |  |
| CC1CCN(S(=O)(=O)c2ccc3c(c2)N(CC(=O)NCCc2ccccc2)C(=O)CO3)CC1 | -9.14% (inactive) |  |
| O=C(NCc1ccccc1)c1cc(-c2cccc(Cl)c2)on1 | 18% (inactive) |  |
| CCOC(=O)c1c(S(=O)(=O)N2CCCC(C(=O)NCc3ccc(F)cc3)C2)c(C)n(CC)c1C (stereo not given) | -13.8% (inactive) |  |
| CCCc1nn2c(=O)cc(COC(=O)c3ccc(NC(=O)COc4ccc(F)cc4)cc3)nc2s1 | 11.1% (inactive) |  |
| NC(=O)CSc1oc(-c2cccs2)nc1S(=O)(=O)c1ccccc1 | 11.5% (inactive) |  |
| Cc1ccc(N2CC(NC(=O)Cc3cccs3)CC2=O)cc1 (stereo not given) | 13.4% (inactive) |  |
| CC(C)(C)c1csc(NC2=NS(=O)(=O)c3ccccc32)n1 |  | 12.6 µM (active) |
| CCc1nn(CC(=O)Nc2cc(C)cc(C)c2)c(=O)c2cc3sccc3n12 | -9.46% (inactive) |  |
| Cc1nn2c3cc(N4CCOCC4)ccc3nc2c2ccccc12 |  | 2 µM (active) |
| COc1ccc(C(=O)Nc2nonc2-c2ccc(OC)c(OC)c2)cc1Cl | -26.9% (inactive) |  |
| CCn1cc2nc(SCc3ccccc3Cl)n(CCc3ccccc3)c(=O)c2n1 | -22% (inactive) |  |
| CN1CCC[C@@H]1CCO[C@](C)(c1ccccc1)c1ccc(Cl)cc1 |  | inactive and 12.6 µM (active) |

| SMILES | activity change, negative = cell killing | Potency |
| --- | --- | --- |
| CCCN(CCC)C(=O)Cn1c(=O)n(-c2ccc(Cl)cc2)c(=O)c2c3c(sc21)CCCCC3 | -16.4% (inactive) |  |
| CCOC(=O)c1cccc(NC(=O)c2cc(CN3CCCC3)on2)c1 | -17.2% (inactive) |  |
| Cc1ccsc1C(=O)OCC(=O)c1cc2ccccc2o1 | -18.4% (inactive) |  |
| O=C(NCC(c1ccc2c(c1)OCO2)N1CCN(c2ccccc2)CC1)C(=O)Nc1ccccc1F (stereo not given) | -23.6% (inactive) |  |
| C=CCN(CC=C)C(=O)CN1C(=O)c2ccccc2C1=O | 3.05% (inactive) |  |
| N#Cc1ccccc1-c1ccc2ncnc(NCc3cccnc3)c2c1 | -2.85% (inactive) |  |
| c1ccc2[nH]c(NCCN3CCOCC3)nc2c1 | 2.07% (inactive) |  |
| COc1ccc(C(CCN(Cc2ccc(OC)c(OC)c2)C(=O)CCl)c2ccccc2)cc1 (stereo not given) |  | 3.98 µM (active) |
| Cc1nnc(C)n1/N=C/c1ccc(C(C)C)cc1 | -10.4% (inactive) |  |
| COc1ccc(-c2cc(-c3nc(-c4cc(OC)c(OC)c(OC)c4)no3)[nH]n2)c(OC)c1 | -1.36% (inactive) |  |
| Fc1ccc2nc(N3CCCCC3)sc2c1 | 7.22% (inactive) |  |
| COc1ccccc1N1CCN(Cc2nnnn2CCc2ccccc2)CC1 | 6.43% (inactive) |  |
| CN(C(=O)CN1C(=O)CCSc2ccc(S(=O)(=O)N3CCCC3)cc21)c1ccccc1 | -4.63% (inactive) |  |
| CC1(C)CC(=O)c2cc(OCC(=O)NCC3CCCO3)ccc2O1 (stereo not given) | -4.39% (inactive) |  |
| CCOc1ccc(-c2cc3nc(C4CCN(C(=O)OC(C)(C)C)CC4)c(C(=O)Nc4cccc(CC)c4)cn3n2)cc1 | -8.99% (inactive) |  |
| COc1ccc(Cn2c(=O)c3oc4ccccc4c3n(CC(=O)Nc3ccc(F)cc3F)c2=O)cc1 | -13.5% (inactive) |  |
| Cc1ccc(O)c(NC(=O)CCS(=O)(=O)c2nc(-c3ccc4c(c3)OCO4)cc(C(F)(F)F)n2)c1 |  | 3.16 µM (active) |
| Cn1c(=O)c2c(-c3ccccc3Br)n(Cc3ccccc3)cc2n(C)c1=O | -12.6% (inactive) |  |
| COc1ccc(CNC(=O)c2ccc3c(c2)nc2n3CCOC2)c(OC)c1 | -4.85% (inactive) |  |
| COc1cccc(-c2n[nH]c3c2C(c2cccc(O)c2)N(C)C3=O)c1 (stereo not given) | 4.1% (inactive) |  |
| CCc1cccc(NC(=O)Cn2nc(CC)n3c(cc4cc(C)ccc43)c2=O)c1 |  | 25.1 µM (active) |
| Cn1c(-c2ccco2)nc2cc3ccccc3cc21 |  | 1.26 µM (active) |
| Cc1ccc(CNC(=O)c2ccc(CS(=O)Cc3cccc(Cl)c3)o2)cc1 (stereo not given) | -16.2% (inactive) |  |
| Cc1cccc(C(=O)NCCc2nc3ccccc3n2Cc2ccccc2Cl)c1 | -12.8% (inactive) |  |

| SMILES | activity change, negative = cell killing | Potency |
| --- | --- | --- |
| CC(C)n1c(-c2cccs2)nc2ccccc21 | -17.5% (inactive) |  |
| Cc1ccc(CCNC(=O)c2ccc3c(c2)N(Cc2cc(C)ccc2C)C(=O)c2ccccc2S3=O)cc1 (stereo not given) | 1.71% (inactive) |  |
| CCc1ccc(-n2nnc(-c3nc(-c4ccccc4)no3)c2C)cc1 | -4.05% (inactive) |  |
| CCCCOc1ccc(CN2C(=O)C(=O)c3cc(Br)cc(C)c32)cc1OC |  | 7.94 µM (active) |
| COc1ccc(N2CCN(C3=NS(=O)(=O)C(c4cccc(Br)c4)=C3C)CC2)cc1 | -1.65% (inactive) |  |
| CCC(CC)c1nn2cc(-c3ccccc3)nc2s1 |  | 6.31 µM (active) |
| O=C(CCn1ccc2cc(S(=O)(=O)N3CCCC3)ccc21)NCc1cccc(Cl)c1 | -25.5% (inactive) |  |
| Cc1cccc(CSc2nc3ccncc3n2CC(=O)N(C)C2CCCCC2)c1 | -7.28% (inactive) |  |
| Cc1ccc(CNC(=O)CN2CCN(Cc3ccc(Cl)cc3)C2=O)cc1 | -8.84% (inactive) |  |
| CCCC(=O)N1c2ccc(-c3csc(N)n3)cc2CC1C (stereo not given) |  | 12.6 µM (active) |
| O=C(Cn1c(=O)sc2ccccc21)Nc1nc2c(s1)CCCC2 | -3.55% (inactive) |  |
| O=C(/C=C/c1ccccc1)N1CCN(Cc2cc(=O)n3nc(-c4ccccc4F)sc3n2)CC1 | -9.93% (inactive) |  |
| CCCOc1ccc(C2c3c(-c4ccccc4O)n[nH]c3C(=O)N2Cc2cccnc2)cc1 (stereo not given) |  | 12.6 µM (active) |
| CCc1ccc(NC(=O)CCS(=O)(=O)c2cc3c(cc2Cl)NC(=O)CO3)cc1 | -21.4% (inactive) |  |
| Cc1ccc(-c2nc(S(=O)(=O)c3ccc(C)cc3)c(N3CCCCCC3)o2)cc1 | 6.8% (inactive) |  |
| O=C(NC1CC(=O)N(c2ccccc2)C1)c1ccco1 (stereo not given) | -7.23% (inactive) |  |
| CCCCCn1c(=O)[nH]c2cc(C(=O)Nc3ccc(F)cc3)ccc2c1=O | 4.84% (inactive) |  |
| Cc1c(C(=O)N2CC(C)OC(C)C2)sc2nc(-c3ccccc3)cn12 (stereo not given) | -12.2% (inactive) |  |
| Cc1ccc(C(=O)Nc2ccc3[nH]c(=O)c(=O)[nH]c3c2)cc1 | -13.9% (inactive) |  |
| CCN(CC)S(=O)(=O)c1cc(C(=O)Nc2ccccn2)ccc1C |  | 12.6 µM (active) |
| COc1ccccc1N1CCN(C(=O)CN(Cc2ccc(Cl)cc2)S(C)(=O)=O)CC1 | -9.34% (inactive) |  |
| CCN1C(=O)c2ccccc2S(=O)c2ccc(C(=O)NCc3ccc(F)cc3)cc21 (stereo not given) | 1.95% (inactive) |  |
| COC(=O)c1sc(NC(=O)c2ccc(OC)cc2OC)nc1C |  | 0.316 µM (active) |
| CCOc1ccc(Nc2c(S(=O)(=O)c3ccccc3)cnc3ccccc23)cc1 | -6.31% (inactive) |  |

| SMILES | activity change, negative = cell killing | Potency |
| --- | --- | --- |
| Cc1ccc(C(=O)N2CCCCCC2)cc1Br | 5.68% (inactive) |  |
| OCCN1CCN(CC/C=C2\c3ccccc3Sc3ccc(C(F)(F)F)cc32)CC1 |  | 15.8 µM (active) |
| COc1ccc(C(=O)Nc2nncs2)c(OC)c1 | -26.2% (inactive) |  |
| O=C(Nc1c2c(nc3ccccc13)CCCC2)c1ccccc1Br | -2.5% (inactive) |  |
| COc1ccc(CCN2C(=O)c3oc4cc(C)cc(C)c4c(=O)c3C2c2ccccc2F)cc1OC (stereo not given) | -6.84% (inactive) |  |
| c1csc(-c2nc(-c3ccncc3)no2)c1 | -9.47% (inactive) |  |
| CC1CCc2noc(NC(=O)c3ccc([N+](=O)[O-])cc3)c2C1 (stereo not given) | 2.77% (inactive) |  |
| CCOc1ccccc1CNCc1c(C(=O)O)c(C)n(Cc2ccc(C)cc2)c1C | 5.24% (inactive) |  |
| O=C(Nc1ccc(NC(=O)c2cccs2)cn1)c1ccco1 |  | 10 µM (active) |
| Cc1cn(C)c(CC(=O)NCc2ccc(Cl)cc2)c1C(=O)O | -8.42% (inactive) |  |
| COC(=O)c1ccccc1NS(=O)(=O)c1ccc2c(c1)CCCN2C(C)=O | 26.2% (inactive) |  |
| CCN(CC)S(=O)(=O)c1cccc(C(=O)Nc2ccccc2)c1 | -12% (inactive) |  |
| CCc1nn(CC(=O)Nc2cccc(C)c2C)c(=O)c2cc3sccc3n12 | 9.89% (inactive) |  |
| Cn1c(=NC(=O)c2cnccn2)sc2ccccc21 |  | 10 µM (active) |
| CCCCOc1ccc(C(=O)Nc2cccc(-c3nc4ccccc4o3)c2C)cc1 | 35.1% (inactive) |  |
| O=C(Cn1nnc(-c2ccccc2)n1)NCc1ccccc1 | 6.92% (inactive) |  |
| CCN(C(=O)c1sc2cc(OC)ccc2c1Cl)c1ccccc1 | -4.72% (inactive) |  |
| CC(NC(=O)c1cc(Sc2ccc(F)cc2F)nc2ccccc12)c1ccccc1 (stereo not given) | -22.5% (inactive) |  |
| COC(=O)c1sc(NC(=O)c2csc3c2CCCC3)nc1C | 12.2% (inactive) |  |
| CCOC(=O)c1c(C)[nH]c(C)c1S(=O)(=O)N1CCCC(C(=O)NCc2ccccc2Cl)C1 (stereo not given) | 2.61% (inactive) |  |
| COc1ccc(-c2nc(S(=O)(=O)c3ccccc3)c(N3CCCCC3)o2)cc1 | 12.8% (inactive) |  |
| O=C(CN1CCN(C2CCCCC2)CC1)Nc1ccccc1N1CCCCC1 |  | 15.8 µM (active) |
| Cc1nn2c(=O)cc(COC(=O)c3cccc(NC(=O)COc4ccccc4Cl)c3)nc2s1 |  | 12.6 µM (active) |
